The values below come from article PMC13494018.

B1: d8r1_design_ppi_1314_dldesign_0_cycle0_af2pred (protein)
chain: SSEEEEAKRLAARAARAAARRLEEAAEERAAEDPEAARRAAEEGRRLAEEAEKGNAEEAKRALTEITRLLREVLA
B2: d8r1_design_ppi_1162_dldesign_0_cycle1_af2pred (protein)
chain: MSLAEEAALEGQKNSPMLGAVLYGHAKRSDAAVAELLLEAAKGDAATARAQARAAAALLPPEEGARLVTDVTAALEADEKDK
B3: d8r1_design_ppi_508_dldesign_0_cycle0_af2pred (protein)
chain: AGEEALEKAIKEVKELISEAAKALQESREKGIEKAKEGAKRAEKLKKEAAKEPLAERIGRVLESAKGFLEKLKEALEES
B4: d8r1_design_ppi_41_dldesign_0_cycle0_af2pred (protein)
chain: RGEEVLERVKESASRAMSLAAKDPSLSEKVLEALALASEAGRAIKTEGVEKGEELAKKAEELTKEIEEEAK
B5: d8r1_design_ppi_701_dldesign_0_cycle1_af2pred (protein)
chain: EERRRRGEELLLEALALIGAAARDPAAAPAAVAALRAAAALVPELAPELERAAALVEAGLAAAKEAAAIVGSLALKMAS
B6: d8r1_design_ppi_713_dldesign_0_cycle1_af2pred (protein)
chain: AEFLAQGRAAAAATSPANAAALEAAYAAAKAQEDKMEGMKILLATATTLAAASTPAEAVLIGKAAAYFIADLLS
B7: d8r1_design_ppi_477_dldesign_0_cycle1_af2pred (protein)
chain: SAEDVKRAAAGLKAAAKAYAALAAENKEVKEAAKELEKAAKLLLEDPEKGREKAAEESLKLNQLVIKAAD
B8: d8r1_design_ppi_457_dldesign_0_cycle1_af2pred (protein)
chain: AAAKAAAAAEAEALIAKAEAVVKAIKDFTALAAASTPEDGAAALRAAENLKTTAVDLATQAAALAKALGRPDLATRATAVAQAAKDAM
B9: d8r1_design_ppi_1045_dldesign_0_cycle0_af2pred (protein)
chain: SADTKEGADLFTKAAEQLLKVGEELLKKGKETGDEKLIKEALKYFEAAAAYAEAAATLAAKADAAAAAKAKELKEKAKKAAEEAKKAL
B10: d8r1_design_ppi_516_dldesign_0_cycle1_af2pred (protein)
chain: AEEELRRQIEEQGERLEEAAEELRRLAEEARERDPAAGRALEAAAESLRGLVEIAKELDPGSAQGVIQVAERVAERARRLAEEYLAA
B11: d8r1_design_ppi_948_dldesign_0_cycle0_af2pred (protein)
chain: SEEAKKKYEEEKKKLEELRKEAEKLAAADPAAGGAIATLIDNGIAAGDKLYEAGSVESAAKLLESVREKAERLLAELRAAVAA
B12: d8r1_design_ppi_416_dldesign_0_cycle1_af2pred (protein)
chain: SDESARIKAETLGRISEAMREARRAAEEGDVERAREAAERAREAGREGAEKALELGDESTAESLRSTAEKVAERAERLAEEAAA
B13: d8r1_design_ppi_645_dldesign_0_cycle1_af2pred (protein)
chain: KIEKAKELLKKAKELLKEAKANPETAIEKAKAALADLSEAASLAAEAAKDPETKEEAEKLLAEAKKLGLEATQLLMKQSSLEEK
B14: d8r1_design_ppi_895_dldesign_0_cycle1_af2pred (protein)
chain: MTPEAKSAFAAAQSLADAIKLGAKEGLLTPETRAALVEKLRAAAAEAAALDPAIAPQAAALAADAEAAAA
B15: d8r1_design_ppi_623_dldesign_0_cycle0_af2pred (protein)
chain: SAAAAAAAAAAKAALAAAKKKAEEAVKLTPEEAAKVLGEIAAAATAALAAATDAADRAALRAAAAEVFSTGAKNLAKAAKKAEE
B16: d8r1_design_ppi_1335_dldesign_0_cycle0_af2pred (protein)
chain: EAAAAATIEAAAKAAAEFTGLPVEEVLALAALAAADPAAARALRERLGEEDPLRAAAADVMLTVVAQAKRELA
B17: d8r1_design_ppi_823_dldesign_0_cycle1_af2pred (protein)
chain: SSSEEEIDAKLEAAVAAVKEATALAKAAVAEGPAALPALEAFAAEKTAEFAKLGGVGAAAGAALQAVVDAARAQLA
B18: d8r1_design_ppi_1006_dldesign_0_cycle0_af2pred (protein)
chain: AAAAAAAKAARTKEVIAKMKELISEAMLAKSEGTGVEALKKAAEEAKKLAKEAKAAGDTAAATVANNAAAFLETAAKAEEEAK
B19: d8r1_design_ppi_1191_dldesign_0_cycle0_af2pred (protein)
chain: AAAALAAQAAAYTATYNAASAALAVALADPSFSPQSQKNIAQSQVDAATKALEAATAYDPAQAAAWQAALDAAQAQLAAI
B20: d8r1_design_ppi_295_dldesign_0_cycle0_af2pred (protein)
chain: SLKEKAEKHLELAQKYAEKAGKLRGVKIEVKGANLEELKALRKEFGAWADEAAKAGDKETAIEATRAAAHLGEAIDLLEEL
B21: d8r1_design_ppi_1305_dldesign_0_cycle1_af2pred (protein)
chain: MEAEKLAKELLEKAKELAALPMGEASKAAAALAKEYAAKNPEVALKAAKIAYEKAVKDPSVSSKVRQLLAAALAEATYELKKKKAAA
B22: d8r1_design_ppi_713_dldesign_0_cycle0_af2pred (protein)
chain: DEFLAEANAAAAATSPANAAALNAAFAAALAQSDVGEGIKTLAAAADALAAASTPADAANIGKATSYFIAYLSS
B23: d8r1_design_ppi_14_dldesign_0_cycle1_af2pred (protein)
chain: AAAVAAAIEAAMRAAMPSDPAKAAELAALIAAKGLAGAKEAARKAMELFREDPELGKQAFAGVDAARAILAAA
B24: d8r1_design_ppi_901_dldesign_0_cycle1_af2pred (protein)
chain: AAAAARADIATLLAFMTKAIAEGDESAANMAANGAIASGAKAGPELAAQAAAEAAAARAAALAAKAAAAA
B25: d8r1_design_ppi_310_dldesign_0_cycle1_af2pred (protein)
chain: ALAAALNSVAALAKLAAELLETDPAAGKQLAKNVAVALAKLGLTEEAARLKAATPEELKAVAKEAAAAAKAAAAALA
B26: d8r1_design_ppi_891_dldesign_0_cycle0_af2pred (protein)
chain: SAVREEAERKAEEVAELAKKDPEKGLEAMKAYLEELVAAGHREAALYAAARAASLMFSDPSTLETAIAVSRYAAELAA
B27: d8r1_design_ppi_587_dldesign_0_cycle1_af2pred (protein)
chain: MLTPEALNAIAKLGSEAGSLAAKATPEQKAEGRKLGELVAEKMLASSPEEALEIAKKLLEEGKKDLTYAVATATAASRVLRAYLQQLS
B28: d8r1_design_ppi_31_dldesign_0_cycle1_af2pred (protein)
chain: DKYSQMAEVWGMLSEVVARVAAELGPEAAEEAIKRAGEAASAAAKDVEEGEKKAKEVKEWADKQLAAAAA
B29: d8r1_design_ppi_1220_dldesign_0_cycle0_af2pred (protein)
chain: KEEEADKLAVEAMRLLGEAAELTKKATTKEQVEAAKKKAEEAKKKAEELLKVDPRKKGLAEALKSAAKKVLEAAEKKEKEL
B30: d8r1_design_ppi_584_dldesign_0_cycle0_af2pred (protein)
chain: AAARAAEAAALKAKAKEIAAEAFSYAALSSRDEEAKKEADKKIEELKKLAKEAKAKGLEEAAKFAEDFAEGAETLKKVVEEA
B31: d8r1_design_ppi_560_dldesign_0_cycle0_af2pred (protein)
chain: SAEEEEEKLREEAEKAVAEAKATAAAFKAQAATATPEKAAALNAAVAALAGLIKIAEDPEARRGASRAAKSVIAHAKRVLAA
B32: d8r1_design_ppi_227_dldesign_0_cycle1_af2pred (protein)
chain: GAKAKAKAVLDKAKEKLAEAMKAALDADESKKPEVYKLIAEAAAALAKGIAAYKAAKNEAQLKEAIAWFEKAIAAAEKAIKLAK
B33: d8r1_design_ppi_1238_dldesign_0_cycle0_af2pred (protein)
chain: MEETKKLIEEARKLAEEARRALKEDKERALELLREAANKASKALALADEESEELAEEAKKVLAEISKVAKELAK
B34: d8r1_design_ppi_360_dldesign_0_cycle1_af2pred (protein)
chain: SEAYEKAVEEAAERVAALIKAAVAAGATPAEAWAAAAKKIEEERKKLKEKFGEEQAEEGARRITARAAKALLRAMAAREE
B35: d8r1_design_ppi_1118_dldesign_0_cycle0_af2pred (protein)
chain: SEGSEALARFAKSMAEVAKIKAEEAAKVDAEVAAIFKEAAKLYEEAAKAAKEDVEKGKKLLTEANKKMAEGLAAMKKKKA
B36: d8r1_design_ppi_20_dldesign_0_cycle1_af2pred (protein)
chain: KEEKAEKMKKEAEKYVERAKADAAKLAGSPQAATAAKLAASAEKSAELMKKALEEGDFGLAEVFLAAAKAAAEQLAKMAAA
B37: d8r1_design_ppi_661_dldesign_0_cycle1_af2pred (protein)
chain: AAADAAAAAAAATAGANAVAAAQLALELNPKSAIDLAEAAIAHFKKLAATGSPAVAAQANAAIAALEAVKAQAKKKLAAE
B38: d8r1_design_ppi_271_dldesign_0_cycle0_af2pred (protein)
chain: AAAELAATIAAAAAAAAADGPRGLALLAGAILRAFPSLSAETLAEIIRLAAADPAAAAEAIAALAAAHPEAAPALAAALRAALAELA

Sequence of PDL1, Q9NZQ7 (Q9NZQ7 whole entry): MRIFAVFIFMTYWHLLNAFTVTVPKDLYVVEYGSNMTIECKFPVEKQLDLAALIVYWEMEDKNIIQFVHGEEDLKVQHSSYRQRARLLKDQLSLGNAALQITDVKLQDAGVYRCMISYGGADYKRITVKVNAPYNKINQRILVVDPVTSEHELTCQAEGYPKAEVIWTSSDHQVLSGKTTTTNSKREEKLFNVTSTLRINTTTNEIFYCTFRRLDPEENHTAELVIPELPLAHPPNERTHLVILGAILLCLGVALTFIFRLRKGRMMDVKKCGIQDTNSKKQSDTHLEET

The test addresses PDL1, Q9NZQ7.
Turning to B1, the “binding in a display sort” value is “not found (inactive)”.

In the case of B2, the “binding in a display sort” value is “not found (inactive)”.

Turning to B3, the “binding in a display sort” value is “not found (inactive)”.

With B4, the “binding in a display sort” value was “not found (inactive)”.

Consider B5, for which the “binding in a display sort” value was “not found (inactive)”.

As to B6, the “binding in a display sort” value was “not found (inactive)”.

Regarding B7, the “binding in a display sort” value is “not found (inactive)”.

In the case of B8, the “binding in a display sort” value is “not found (inactive)”.

In the case of B9, the “binding in a display sort” value was “not found (inactive)”.

In the case of B10, the “binding in a display sort” value is “not found (inactive)”.

With B11, the “binding in a display sort” value is “not found (inactive)”.

On to B12, for which the “binding in a display sort” value was “not found (inactive)”.

Consider B13, for which the “binding in a display sort” value was “not found (inactive)”.

As to B14, the “binding in a display sort” value is “binds (active)”.

With B15, the “binding in a display sort” value was “not found (inactive)”.

In the case of B16, the “binding in a display sort” value was “not found (inactive)”.

B17: the “binding in a display sort” value is “not found (inactive)”.

For B18, the “binding in a display sort” value was “not found (inactive)”.

Turning to B19, the “binding in a display sort” value was “not found (inactive)”.

For B20, the “binding in a display sort” value is “not found (inactive)”.

Regarding B21, the “binding in a display sort” value is “not found (inactive)”.

In the case of B22, the “binding in a display sort” value was “not found (inactive)”.

As to B23, the “binding in a display sort” value is “binds (active)”.

B24: the “binding in a display sort” value is “not found (inactive)”.

For B25, the “binding in a display sort” value was “not found (inactive)”.

Regarding B26, the “binding in a display sort” value is “not found (inactive)”.

Turning to B27, the “binding in a display sort” value is “not found (inactive)”.

With B28, the “binding in a display sort” value is “not found (inactive)”.

With B29, the “binding in a display sort” value was “not found (inactive)”.

Take B30: the “binding in a display sort” value was “not found (inactive)”.

On to B31, for which the “binding in a display sort” value is “not found (inactive)”.

For the molecule B32, the “binding in a display sort” value was “not found (inactive)”.

With B33, the “binding in a display sort” value was “not found (inactive)”.

With B34, the “binding in a display sort” value is “not found (inactive)”.

For B35, the “binding in a display sort” value is “not found (inactive)”.

As for B36, the “binding in a display sort” value was “not found (inactive)”.

As for B37, the “binding in a display sort” value was “not found (inactive)”.

On to B38, for which the “binding in a display sort” value was “not found (inactive)”.
